Assay outcomes as filed in PubChem.
VDR inh: Inhibitors of the vitamin D receptor (VDR): qHTS. 400,000 tested, 0.93% active. VDR-SRC2-3 peptide fluorescence polarization, 2 h. Vitamin D3 receptor (Homo sapiens), P11473. Potency, µM, for the others: max response, negative = inhibition, usual class: inhibitors; further: on the % scale 0 is the no-effect control and ±100 the full control effect
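Fluorescence polarization assay of small-molecule disruption of VDR binding to coregulator peptide SRC2-3. Compounds and controls pin-transferred, then read after 2 h incubation at ambient room temperature.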
BAZ2B block: qHTS Assay for Inhibitors of BAZ2B; AlphaScreen BAZ2B-H3K14Ac peptide displacement; Bromodomain adjacent to zinc finger domain protein 2B (Homo sapiens), Q9UIF8; 360,000 tested, 4.4% active; Potency, µM (top dose mostly 114 µM), for inactives: at the top dose activity change, negative = inhibition, actives largely listed as inhibitors; further: on the % scale 0 is the no-effect control and ±100 the full control effect; nearly all actives have a fitted effect of over 60% in size
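Multi-concentration screen (max 110 uM) measuring displacement of acetylated histone H3 peptide from BAZ2B by AlphaScreen, using 50 nM protein, 50 nM peptide and 10 ug/mL streptavidin donor plus Ni-chelate acceptor beads.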
JMJD2A Tudor inh: qHTS Assay for Inhibitors of JMJD2A-Tudor Domain | Lysine-specific demethylase 4A (Homo sapiens), O75164 | AlphaScreen JMJD2A-Tudor / H3K4me3 peptide binding | Potency, µM (series often up to 114 µM), for the others: at the highest dose activity change, negative = inhibition, hits mostly inhibitors | 390,000 tested, 4.4% active | AID 504339, 2011; further: on the % scale 0 is the no-effect control and ±100 the full control effect; nearly all actives have a fitted effect of over 50% in size
HP1b binding inh: HTS for Inhibitors of HP1-beta Chromodomain Interactions with Methylated Histone Tails. Chromobox protein homolog 1 (Homo sapiens), P83916. AlphaScreen HP1-beta / biotin-H3K9me3 peptide binding. Potency, µM (titrated, usually from 114 µM), for the others: top-dose activity change, negative = inhibition, actives largely listed as inhibitors. 390,000 tested, 0.56% active; further: nearly all actives have a fitted effect of over 70% in size
Target sequence (P83916 whole entry, looked up): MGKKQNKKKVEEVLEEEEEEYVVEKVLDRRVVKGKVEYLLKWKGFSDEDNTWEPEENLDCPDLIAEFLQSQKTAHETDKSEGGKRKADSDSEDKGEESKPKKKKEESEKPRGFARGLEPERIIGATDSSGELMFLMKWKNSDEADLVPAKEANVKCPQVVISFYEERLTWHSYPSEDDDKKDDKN
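HP1-beta protein (50 nM final) preincubated 30 min at room temperature with biotinylated H3(1-18)K9me3 peptide (50 nM) in PBS pH 7.4, 0.01% Tween-20, then compound added for 30 min. AlphaScreen streptavidin donor/nickel chelate acceptor beads (10 ug/mL final), 30 min dark, luminescence read.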
PLK1 PBD inh: qHTS for Inhibitors of PLK1-PDB (polo-like kinase 1 - polo-box domain): Primary Screen. 360,000 tested, 2.8% active. Plk1 PBD binding of FITC phosphopeptide, fluorescence polarization. Potency, µM, for the others: max response, negative = inhibition, usual class: inhibitors. AID 720504, 2013. Serine/threonine-protein kinase PLK1 (Homo sapiens), P53350; further: series mostly up to about 57 µM; on the % scale 0 is the no-effect control and ±100 the full control effect; nearly all actives have a fitted effect of over 65% in size
G9a inh: qHTS Assay for Inhibitors of Histone Lysine Methyltransferase G9a; G9a H3K9 monomethylation, AlphaScreen, 2 h; Potency, µM (top dose mostly 102 µM), without a hit: at the top dose activity, negative = inhibition, hits mostly inhibitors; Histone-lysine N-methyltransferase EHMT2 (Homo sapiens), Q96KQ7; AID 504332, 2011; 350,000 tested, 8.8% active; further: on the % scale 0 is the no-effect control and ±100 the full control effect; nearly all actives have a fitted effect of over 75% in size
Target sequence (Q96KQ7 913-1193 limits assumed): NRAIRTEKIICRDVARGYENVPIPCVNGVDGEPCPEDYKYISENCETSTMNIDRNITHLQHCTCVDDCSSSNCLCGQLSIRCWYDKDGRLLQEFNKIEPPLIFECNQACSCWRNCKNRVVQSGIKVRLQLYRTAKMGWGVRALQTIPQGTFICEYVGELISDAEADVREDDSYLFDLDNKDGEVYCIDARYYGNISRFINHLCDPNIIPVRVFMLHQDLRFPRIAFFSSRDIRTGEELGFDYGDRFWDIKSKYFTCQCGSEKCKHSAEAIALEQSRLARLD
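Enzyme 20 nM + cpd, 15 min RT; add b-H3K9 pep 500 nM / SAM 20 uM; 2 h RT; anti-H3K9me1 Ab 0.5 ug/mL + SA donor / anti-rabbit acceptor beads 20 ug/mL each, 10 min; AlphaScreen read.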
VDR inh confirm: qHTS for Inhibitors of the vitamin D receptor (VDR): Hit Validation in Primary Screen; VDR-coactivator inhibition assay, qHTS confirmation; Potency, µM, most hits filed as inhibitors; 840 tested, 89% active; shares compounds with VDR inh
VDR FP fluor: qHTS for Inhibitors of the vitamin D receptor (VDR): Hit Validation using a Fluorescein Assay; shares compounds with VDR inh; VDR-coactivator binding, fluorescein fluorescence polarization; Potency, µM (top dose mostly 57.1 µM), for inactives: top-dose activity change, negative = inhibition, actives largely listed as inhibitors; 840 tested, 48% active; AID 602200, 2012
VDR bla reporter: qHTS for Inhibitors of the vitamin D receptor (VDR): Hit Validation using a Beta-Lactamase Assay; Potency, µM (highest dose often 46.1 µM), without a hit: at the highest dose activity change, negative = inhibition, most hits filed as inhibitors; VDR beta-lactamase reporter cells, FRET ratio; cells co-treated with VDR agonist LG190178; shares compounds with VDR inh; 840 tested, 23% active; AID 602202, 2012; further: on the % scale 0 is the no-effect control and ±100 the full control effect
VDR viability: qHTS for Inhibitors of the vitamin D receptor (VDR): Hit Validation using a Cytotoxicity Assay; 840 tested, 18% active; shares compounds with VDR inh; Potency, µM (titrated, usually from 48.3 µM), for the others: top-dose activity change, negative = cytotoxicity, usual class: cytotoxic; cytotoxicity counter-screen, cell viability, qHTS;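 further: plate controls were DMSO for no effect and high-concentration cycloheximide for full effect; nearly all actives have a fitted effect of over 75% in size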
Numbers without * were called inactive; u = inconclusive; x = no result shown; ! = not confirmed by another sample; [ ] = remark or other dose. Shown are actives, neighbours in structure and some others; about 11% of the full set was active somewhere. The call rests on the fitted dose curve; in most records, active means well fitted curve in the direction sought with a large enough effect; inconclusive means small, poorly fitted or top-dose-only effect, or another doubt; inactive means no such curve, though single readings can be large; an effect the other way counts as inactive or inconclusive. Potency means the concentration at half of the fitted maximal effect.

SMILES	VDR inh	BAZ2B block	JMJD2A Tudor inh	HP1b binding inh	PLK1 PBD inh	G9a inh	VDR inh confirm	VDR FP fluor	VDR bla reporter	VDR viability
CCC(Sc1nc(-c2ccccc2F)nc2c1Cc1c(CO)cnc(C)c1O2)C(=O)Nc1cc(C)ccc1C (stereo not drawn)	-8.1%	-17.4%	-24.5%	-0.2%	x	-2.6%[59 µM]	x	x	x	x
CCOC(=O)c1c(-c2ccc(C)s2)csc1N	79.4µM*	u	u	u	5.32µM*	u	18.9*	11.2µM*	10.7%	23.2%
CCOC(=O)N1C(=O)[C@@](CC)(c2ccccc2)N1C(=O)OCC	79.4µM*	-0.7%	1.4%	58.3%	13.4µM*	x	21.2*	-22.8%	5.4%	u
COc1cccc(-n2c(=O)n(Cc3ccccc3)c(=O)c3[nH]cnc32)c1	6.5%	-2.7%	-4.2%	23.3%	-11.6%	22.8%[59 µM]	x	x	x	x
O=C1ON=C(c2ccccc2)/C1=C/c1ccc(OS(=O)(=O)c2ccccc2)cc1	u	50.1µM*	79.4µM*	u	5.97µM*	8.91µM*	3.55*	3.16µM*	1.8%	8.2%
CCOC(=O)c1nn(-c2ccccc2C)c(=O)c2c(N)scc12	35.5µM*	79.4µM*	17.8µM*	-16.2%	-14.2%	3.16µM*	u	u	21.1%	-27.4%
CCc1nnc(NC(=O)c2nc(S(=O)(=O)Cc3cccc(C)c3)ncc2Cl)s1	12.6µM*	u	2.82µM*	-14.9%[57 µM]	26.7µM*	44.7µM*	2.99*	u	5.8µM*	u
COc1ccc(NC(=O)/C(Cl)=C(/Cl)S(=O)Cc2ccc(Cl)cc2)cn1 (stereo not drawn)	11.2µM*	-15.5%	-28.5%	50.2%	1.34µM*	11.2µM*	4.23*	2.82µM*	1.84µM*	11.2µM*
COc1ccc(Cl)cc1C(Nc1cccnc1)c1ccc2cccnc2c1O (stereo not drawn)	20µM*	35.5µM*	35.5µM*	u	4.23µM*	3.98µM*	21.2*	u	-30.1%	-18.7%
C=CCn1c(O)c(N=Nc2ccccc2[N+](=O)[O-])c2ccccc21	x	x	x	x	-5.1%	x	x	x	x	x
CN(CCO)c1cc(Sc2nc3ccccc3s2)c2nonc2c1[N+](=O)[O-]	25.1µM*	-29.9%[57.1 µM]	22.4µM*	u	1.89µM*	u	6.7*	3.55µM*	u	3.16µM*
CN(C)c1ccc(C(=S)N2CCN(c3ccc([N+](=O)[O-])cc3)CC2)cc1	79.4µM*	6.9%	u	u	10.6µM*	2.24µM*	26.7*	u	-11.3%	13.1%
CC(C)(C)c1ccc(C(=O)CC(Sc2ccc(Cl)cc2)C(=O)O)cc1 (stereo not drawn)	10µM*	-3.3%	9.0%	55.9%	10.6µM*	44.7µM*	10.6*	3.16µM*	-28.7%	u
O=C(NCc1ccc2c(c1)OCO2)c1nc(S(=O)(=O)Cc2ccccc2)ncc1Cl	22.4µM*	-24.7%	-23.6%	9.3%[57 µM]	u	50.1µM*	9.47*	u	18.4µM*	u
CCOC(=O)c1ccc(NC(=O)NCc2cccnc2)cc1	10.2%	-0.5%	-2.7%	17.8%	-17.5%	x	x	x	x	x
CCN(CC)CCNC(=O)Cn1ncc2c3ccccc3n(Cc3ccc(Cl)cc3)c2c1=O	2.0%	-20.2%	-20.8%	38.2%	x	12.0%[59 µM]	x	x	x	x
O=C(c1cccs1)c1no[n+]([O-])c1C(=O)c1cccs1	44.7µM*	u	u	-38.2%	u	10µM*	6.31*	3.55µM*	2.59µM*	2.99µM*
O=C(N/N=C/c1ccccn1)c1ccco1	17.6%	u	-11.4%	37.4%	1.6%	u	x	x	x	x
Cc1cc(=O)oc2cc(NC(=O)CC(N)C(=O)O)ccc12 (stereo not drawn)	2.9%	x	x	x	x	x	x	x	x	x
CCc1nnc(NC(=O)c2nc(S(=O)(=O)Cc3ccccc3)ncc2Cl)s1	22.4µM*	u	7.94µM*	17.8%[57 µM]	-16.5%	28.2µM*	7.52*	8.91µM*	13µM*	18.4µM*
O=[N+]([O-])/C=C/c1cn(Cc2ccc(F)cc2)c2ccccc12	20µM*	u	-18.8%	2.0%	u	x	6.7*	u	20.6µM*	u
O=S(=O)(Cc1ccc(Cl)cc1)c1ncc(CO)n1Cc1ccccc1	-14.9%	-4.9%	-11.0%	33.4%	-7.3%	-29.2%	x	x	x	x
COc1ccccc1C(=O)N(C)c1nnc(-c2ccccc2)s1	1.4%	27.3%	-12.5%	33.4%	-6.8%	x	x	x	x	x
COc1ccc(-c2cc(C(=O)NCCN3CCOCC3)c3ccccc3n2)cc1	15.5%	1.9%	-3.3%	28.8%	-2.2%	4.4%	x	x	x	x
CN1CCCc2cc(C=O)ccc21	6.4%	9.4%	-10.1%	27.5%	u	-49.1%[59 µM]	x	x	x	x
COC(=O)c1sc(=S)n(-c2cc(F)ccc2F)c1N	79.4µM*	56.2µM*	u	u	13.4µM*	12.1%[0.501 µM]	18.9*	u	27.7%	22.0%
CCOC(=O)/C(=C\c1ccc(Cl)cc1)c1nc2sc(C)c(C)c2c(=O)[nH]1	25.1µM*	-7.7%	u	u	7.52µM*	25.1µM*	5.32*	u	u	14.6µM*
CC1(CO)CCCC1NCCNC1CCCC1(C)CO (stereo not drawn)	x	x	x	x	-1.7%	x	x	x	x	x
